Compounds without any hit were thinned out: in the full panel of roughly 79,000, 15% have a hit. The source made the active and inactive calls. Cut-off read from the data, not from the text of the source: active = growth inhibition above about 70%; inactive = the rest.
Columns and labels:
[1] = NCI Yeast Anticancer Drug Screen. Data for the rad50 strain (AID 155);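 note: 0% = growth of vehicle-only cultures of the same strain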; conditions: S. cerevisiae rad50 strain growth inhibition; at 50.0 µM; hits give high values
Method in brief: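 Yeast carrying a defined DNA repair defect were exposed to test compounds, and growth was compared with vehicle-treated controls to give percent inhibition.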

[2] = NCI Yeast Anticancer Drug Screen. Data for the mec2-1 strain (AID 157); conditions: S. cerevisiae mec2-1 strain, at 50.0 µM, hits give high values
Method in brief: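 Mutant yeast (mec2-1) grown with compound; growth inhibition relative to vehicle control reported.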

[3] = NCI Yeast Anticancer Drug Screen. Data for the sgs1 mgt1 strain (AID 161);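 note: 0% = growth of cultures given vehicle only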; conditions: S. cerevisiae sgs1 mgt1 strain, at 50.0 µM, hits give high values
Method in brief: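 Yeast cells carrying a defined DNA-repair defect were exposed to test compounds. Growth inhibition was measured relative to vehicle-treated controls.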

[4] = NCI Yeast Anticancer Drug Screen. Data for the cln2 rad14 strain (AID 165);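 note: 0% = growth equal to vehicle treated cultures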; conditions: S. cerevisiae cln2 rad14 strain, at 50.0 µM, hits give high values
Method in brief: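 Readout is yeast growth inhibition versus vehicle-treated controls, using a strain with cln2 and rad14 alterations exposed to compound.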

[5] = NCI Yeast Anticancer Drug Screen. Data for the bub3 strain (AID 167); conditions: S. cerevisiae bub3 mutant strain, at 50.0 µM, hits give high values
Method in brief: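 Compounds were applied to a genetically altered yeast strain carrying a cell-cycle control defect. Growth inhibition was scored against vehicle-treated controls.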

[6] = NCI Yeast Anticancer Drug Screen. Data for the mlh1 rad18 strain (AID 175); conditions: S. cerevisiae mlh1 rad18 strain growth inhibition; at 50.0 µM; hits give high values
Method in brief: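 Genetically defined yeast (DNA repair-deficient) exposed to compounds; growth inhibition determined relative to vehicle.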

Measured: growth inhibition

O=C(Nc1ccccc1Cl)c1ccc([N+](=O)[O-])cc1
inactive: [1] 11.4% | [2] 15.4% | [3] 18.6% | [4] 10.3% | [5] 11.2% | [6] 24.6%

CN(C)CCn1c(CO)nc2c1c(=O)n(C)c(=O)n2C
inactive: [1] -9.95% | [2] 12.2% | [3] -21.4% | [4] -15.2% | [5] 0.1% | [6] -5.6%

Cc1cc(Cl)ccc1N1C(=O)C(=O)C(c2nc3ccccc3s2)/C(=N\NC(=O)c2ccccc2O)C1=O (stereo not drawn)
inactive: [1] -37.9% | [2] 0.45% | [3] -9.8% | [4] 10.8% | [5] -15.2% | [6] -14.9%

Cc1ccc(C(C)C)c(OC(=O)NCCCCCCNC(=O)Oc2cc(C)ccc2C(C)C)c1
inactive: [1] -11% | [2] -4.2% | [3] 10.7% | [4] 11.1% | [5] -7.2% | [6] 9.05%

CN1C2=C(CC3=C1CC(C)(C)CC3=O)C(=O)CC(C)(C)C2
inactive: [1] -18.6% | [2] -12.9% | [3] -20.1% | [4] -4.25% | [5] -27.6% | [6] -34.7%

CC1=CC(=C(C#N)C#N)c2ccccc2N1C
inactive: [1] 1.1% | [2] 4.35% | [3] -8.8% | [4] 3.75% | [5] 14.6% | [6] 1.85%

CC(C)=C1CC(C)(C)N=C1CCN1CCOCC1
inactive: [1] -12.3% | [2] -20.6% | [3] -12.5% | [4] -6% | [5] -11.3% | [6] -24.6%

CCOC(=O)c1c(C)c(=O)cnc2c(C#N)cnn12
inactive: [1] -4.55% | [2] -6.75% | [3] -6.8% | [4] -33.2% | [5] -1.4% | [6] -8.35%

O=S(=O)(O)NNc1ccc(N=Nc2ccccc2)cc1
inactive: [1] 0.2% | [2] -12.9% | [3] -3.95% | [4] 11.3% | [5] -0.75% | [6] 4.75%

O=C(CC(O)(C(F)(F)F)C(F)(F)F)c1ccc(Br)cc1
inactive: [1] 4.35% | [2] 19.6% | [3] 5.45% | [4] -8.25% | [5] 14.1% | [6] 49.4%

Cc1c(Cl)cccc1NC(=O)C(=O)C1C(=O)CC(C)(C)CC1=O
inactive: [1] 10.6% | [2] 6.8% | [3] -1.2% | [4] 7.85% | [5] 15.2% | [6] 18.8%

CN(C)c1nc(Cl)c2c(-c3ccccc3)c(-c3ccccc3)oc2n1
inactive: [1] -0.6% | [2] 3% | [3] 10.5% | [4] 16.1% | [5] 24.6% | [6] -25.1%

CC(=O)OC(C[N+]1(C)CCCCCC1)C[N+]1(C)CCCCCC1
inactive: [1] -34.6% | [2] -4.8% | [3] -17.8% | [4] -27.6% | [5] 7.95% | [6] -11.2%

O=[N+]([O-])c1cc(Cl)cc2cc(Br)cnc12
inactive: [1] 4.2% | [2] 15.3% | [3] -19.9% | [4] 3.8% | [5] 10.5% | [6] 4.4%

CCCCSC1=NCCN1
inactive: [1] 14.8% | [2] 9.15% | [3] -3.9% | [4] 5.5% | [5] 5.25% | [6] 10.5%

CSc1nc2c(nc(N)n2C2OCC(O)C(O)C2O)c(=O)[nH]1 (stereo not drawn)
inactive: [1] -19.2% | [2] -5.2% | [3] -12.5% | [4] -15% | [5] -5.65% | [6] -29.2%

COc1ccc(CCCCl)c(C2=NCCc3cc(OC)c(OC)cc32)c1
inactive: [1] 19.6% | [2] 2.4% | [3] -37.8% | [4] -6.1% | [5] -37.8% | [6] 0.9%

O=C1/C(=C/c2ccccc2)CC/C1=C\c1ccccc1
inactive: [1] 5.35% | [2] 17.6% | [3] 31.8% | [4] 20.2% | [5] 19.8% | [6] 3.85%

CC1CCCCN1C(CC(=O)c1ccccc1)C(=O)c1ccccc1 (stereo not drawn)
inactive: [1] 21.4% | [2] 24.1% | [3] 8.55% | [4] 17.1% | [5] 18.4% | [6] 38.7%

CN(C)CSCCO
inactive: [1] -2.8% | [2] -1.5% | [3] -5.7% | [4] -14.8% | [5] -5.1% | [6] 0.45%

OCCN(CCO)c1cc(/C=C/c2c3ccccc3cc3ccccc23)nc2ccccc12
active: [1] 94.2% | [2] 95.9% | [3] 96.1% | [4] 94.8% | [5] 96.5% | [6] 95.7%

Clc1ccccc1/C=N/N=C/c1ccccc1Cl
inactive: [1] 5.65% | [2] -3.95% | [3] -9.05% | [4] -21.9% | [5] 1.7% | [6] 4.9%

O=C(c1cc([N+](=O)[O-])cc([N+](=O)[O-])c1)N1CCCC1
inactive: [1] -45.8% | [2] -20.7% | [3] -2.75% | [4] -25.1% | [5] 16.4% | [6] 9.2%

Cc1nc(-n2nc(-c3ccccc3)cc2-c2ccccc2)sc1C(/C=C/c1ccc([N+](=O)[O-])cc1)=N/NC(=O)c1ccncc1
inactive: [1] 47.4% | [2] 36.7% | [3] 17.9% | [4] -24.7% | [5] 46.1% | [6] 58.5%

O=C1OC(C(=O)O)Cc2ccccc21 (stereo not drawn)
inactive: [1] -16.1% | [2] -15.2% | [3] -3.15% | [4] -5.1% | [5] -2.3% | [6] -13.3%

O=C1c2ccccc2C(=O)C2C3c4ccccc4C(c4ccccc43)C12 (stereo not drawn)
inactive: [1] -60.4% | [2] -61% | [3] -53.8% | [4] -9.2% | [5] -54.7% | [6] -57.5%

CC(O)/C=C/c1ccccc1O (stereo not drawn)
inactive: [1] 2.05% | [2] 2.85% | [3] -13.9% | [4] -41.5% | [5] -5.65% | [6] -13.6%

CC(=O)OC1C(O[C@H]2CC[C@]34O[C@]35CC[C@]3(C)C(C6(C)CC[C@@H](C(C)(C)O)O6)[C@@H](O)CC3(C)[C@@H]5CC(OC3OC(CO)C(O)C(O)C3O)C4C2(C)C)OCC(O)C1O (stereo partly drawn)
inactive: [1] -8.4% | [2] -21.6% | [3] 2.7% | [4] 1.85% | [5] 0.7% | [6] 6.35%

COc1ccccc1N1C(=O)C2C3c4ccccc4C(OC(C)=O)(c4ccccc43)C2C1=O (stereo not drawn)
inactive: [1] -19.8% | [2] -13.6% | [3] 4.25% | [4] 3.4% | [5] -14.8% | [6] 12.9%

O=[N+]([O-])c1cc(Cl)ccc1Sc1ccccc1
inactive: [1] 39.6% | [2] 8.25% | [3] 34.3% | [4] 21.9% | [5] 24.7% | [6] 27.3%

O=C(CCCCC(=O)Oc1ccc([N+](=O)[O-])cc1)Oc1ccc([N+](=O)[O-])cc1
inactive: [1] 10.9% | [2] 3.25% | [3] 13.3% | [4] 32% | [5] 3.4% | [6] 33%

Oc1ccc(OCc2ccccc2)cc1CN1CCOCC1
inactive: [1] 17.2% | [2] 7.85% | [3] 27.3% | [4] 7.15% | [5] 22.9% | [6] 34.5%

COc1cc(C(=O)NC(CCN)(c2ccccc2)c2ccccc2)cc(OC)c1OC
inactive: [1] -2.55% | [2] 30.4% | [3] 14.4% | [4] 10.4% | [5] 43.2% | [6] 29.8%

COCCOCOCCCC#C[Si](C)(C)C
inactive: [1] 8.3% | [2] 25.9% | [3] 13.9% | [4] -1.2% | [5] -4% | [6] -19.4%

c1ccc(C2=C(c3ccccn3)N=c3ccccc3=c3ccccc3=N2)nc1
inactive: [1] 2.4% | [2] 14.2% | [3] -1.15% | [4] -48.6% | [5] 3.65% | [6] -8.9%

CN(C)C1CS(=O)(=O)OC2=C1CCSc1ccccc12 (stereo not drawn)
inactive: [1] 5.1% | [2] 12.1% | [3] 11.4% | [4] -84.7% | [5] -5.65% | [6] 7.6%

Cc1ccc(S(=O)(=O)N(C)c2cc(Cl)c(C(=O)O)cc2Cl)cc1
inactive: [1] -0.7% | [2] -14.9% | [3] 5.85% | [4] 4.05% | [5] -14.3% | [6] 15.1%

Cc1ccccc1Nc1nc2ccccc2nc1NS(=O)(=O)c1ccccc1
inactive: [1] 5.1% | [2] 0% | [3] 5.85% | [4] -0.8% | [5] 18.1% | [6] -58.4%

Source: PubChem BioAssay (NCI)
